Laboratory results published in PubChem BioAssay (NCI).
Compounds without any hit were thinned out: in the full panel of roughly 83,000, 20% have a hit.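 Cells were grown in 96-well plates and exposed to the test compound at a single concentration for 48 hours; results are reported as percent growth, with values below 10 considered active.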 Values without a mark were called inactive. The source made the active and inactive calls.

Assays:
Test in all cases: NCI-60 one-dose screen, 48 h (100 = growth as untreated, 0 = no growth, -100 = all killed)
Conditions in all cases: 10 µM unless noted
SK-MEL-2 melanoma = tested on: SK-MEL-2 melanoma
EKVX NSCLC = tested on: EKVX NSCLC
SN12C renal = tested on: SN12C renal
UO-31 renal = tested on: UO-31 renal
TK-10 renal = tested on: TK-10 renal
ACHN renal = tested on: ACHN renal
CAKI-1 renal = tested on: CAKI-1 renal
A498 renal = tested on: A498 renal
CCRF-CEM leukemia = tested on: CCRF-CEM leukemia
MOLT-4 leukemia = tested on: MOLT-4 leukemia

SMILES | growth (SK-MEL-2 melanoma) | growth (EKVX NSCLC) | growth (SN12C renal) | growth (UO-31 renal) | growth (TK-10 renal) | growth (ACHN renal) | growth (CAKI-1 renal) | growth (A498 renal) | growth (CCRF-CEM leukemia) | growth (MOLT-4 leukemia)
COc1ccc(-c2c(-c3ccccc3)noc2N)cc1OC | 98.5% | 99.7% | 105% | 91.5% | 111% | 133% | 110% | 123% | 98.1% | 99.3%
CCC(C)C(N)C(=O)NNc1n[nH]c(=S)n1N (stereo not given) | 102% | 95.5% | 99.2% | 85.3% | 104% | 101% | 91% | 93.8% | 99.7% | 101%
COc1ccc(C(=O)c2cc3c(N)c(C(=O)Nc4cccc(Br)c4C)sc3nc2C)cc1 | 17.6% | 38.3% | 19.2% | 21% | 54.3% | 24% | 15.2% | -13.2% (active) | 9.3% (active) | 10.2%
COc1nccnn1 | -31.3% (active) | 107% | 97.1% | 100% | 93.3% | 100% | 108% | 92.9% | 99.8% | 106%
CC(C)(C)CC(C)(C)Nc1c(-c2ccc3c(c2)OCO3)nc2cnccn12 | 95.6% | 80.3% | 92.8% | 63.1% | 98.3% | 86.5% | 69.6% | 75.6% | 89.1% | 69.4%
CC(=O)c1c[nH]c2ccc(-c3ccnc(Nc4ccc(NC(=O)C5CCCC5)c(CN5CCOCC5)c4)n3)cc12 | -54.3% (active) | -47.3% (active) | -8.98% (active) | 2.12% (active) | 0.0909% (active) | -5.66% (active) | 0.231% (active) | -85.1% (active) | -11.5% (active) | -16.2% (active)
CCn1cc(C2NC(=O)c3ccccc3N2)c2cccc(C)c21 (stereo not given) | 2.54% (active) | 29.4% | 23.9% | 38.7% | 33.6% | 26.8% | 32.6% | -17.4% (active) | -3.39% (active) | 10.9%
NC(=O)c1ccc[n+](CC(=O)N2CCN(c3cc4c(cc3F)c(=O)c(C(=O)O)cn4C3CC3)CC2)c1 | 95.9% | 106% | 58% | 74.3% | 116% | 84.5% | 96.9% | 101% | -25.2% (active) | 26.6%
COc1cc(C2CC(c3cccc(Nc4ccncc4)c3)=NN2c2cc(Cl)cc(Cl)c2)cc(OC)c1OC (stereo not given) | 71.4% | 65.8% | 9.72% (active) | 28.4% | 34% | -66.5% (active) | 8.57% (active) | 84% | -17.5% (active) | -22.7% (active)
CC1(c2ccccc2)NC(=O)N(CC(=O)Nc2cccc(I)c2)C1=O (stereo not given) | 77.5% | 106% | 96.9% | 69.8% | 96.1% | 91.4% | 72.9% | 70.5% | 88.5% | 85.3%
Clc1cc(Cl)cc(N2N=C(c3cccc(Nc4ccncc4)c3)CC2c2ccc3c(c2)OCO3)c1 (stereo not given) | 81.7% | 78.8% | 64.6% | 39.5% | 65.7% | -27.5% (active) | 16.4% | 96.6% | -1.31% (active) | -0.295% (active)
O=C(Nc1sc2c(c1C(=O)O)CCCC2)c1cccc(C(F)(F)F)c1 | 98.6% | 93.7% | 95.6% | 85.8% | 105% | 87.9% | 91.1% | 95.2% | 85.3% | 96.9%
C#Cc1cccc(NC(=O)Nc2ccc(NC(=O)CCl)cc2)c1 | -25% [8.25 µM] (active) | 88.3% [8.25 µM] | -9.22% [8.25 µM] (active) | -97.4% [8.25 µM] (active) | -71.4% [8.25 µM] (active) | -99.5% [8.25 µM] (active) | 9.01% [8.25 µM] (active) | 76.4% [8.25 µM] | -29.8% [8.25 µM] (active) | -9.78% [8.25 µM] (active)
CCN(CC)CCCCCCNc1cc(OC)cc2cccnc12 | 114% | 90.1% | 89.4% | 62.6% | 130% | 99.6% | 90.4% | 63.5% | -35.6% (active) | -57.3% (active)
c1ccc(-c2nnc(Nc3ccc4c(c3)OCCO4)o2)c(NCc2ccncc2)c1 | 4.04% (active) | 35.4% | 27.5% | 30.2% | 50.9% | 23.4% | 21.1% | 10% | 20.4% | 21.1%
COc1cc(OC)c(/C=C/C(=O)c2ccc(Nc3ncnc4ccccc34)cc2)c(OC)c1 | 7.01% (active) | 2.86% (active) | 25.3% | -15.8% (active) | -17.9% (active) | 22.8% | 17.8% | -26.4% (active) | 1.37% (active) | 12.7%
COc1cc(NCC(C)(O)CN(CC(C)C)CC(C)C)c2nc(C)ccc2c1 (stereo not given) | 96.8% | 91.5% | 81% | 54.5% | 119% | 79% | 67.7% | 56.5% | 85.4% | 80.7%
NS(=O)(=O)c1cccc(NC(=O)C(=O)C2C(=O)Nc3ccccc32)c1 (stereo not given) | 113% | 76% | 99.5% | 67.2% | 129% | 90.4% | -3.03% (active) | 120% | 69.7% | 100%
O=C1c2ccccc2C(=O)c2c(NCCN=Cc3ccccc3O)cccc21 | 108% | 56% | 50.3% | 39.3% | 68.5% | 30.9% | -10.3% (active) | 35.1% | 59% | -16.4% (active)
Fc1ccc2nc3c(cc2c1)CSc1nnc(-c2ccc[nH]c2=S)n1N3 | 98.3% | 94.2% | 98.2% | 82% | 110% | 94% | 83.8% | 92.1% | 98.9% | 101%
CCC(C)N(CCNc1cc(OC)cc2cccnc12)CCC(C)C (stereo not given) | 90% | 92.2% | 93.5% | 77.8% | 96.7% | 75.2% | 90.8% | 72.9% | 109% | 83.9%
O=C(O)c1ccc[n+](CC(=O)N2CCN(c3cc4c(cc3F)c(=O)c(C(=O)O)cn4C3CC3)CC2)c1 | 86.1% | 107% | 29.4% | 71.8% | 112% | 72.8% | 92.8% | 98% | -25.6% (active) | 12.6%
CCOC(=O)c1cnc2c(cnn2CC)c1NN=C(C)C | 40% | 93% | 105% | 68.4% | 87.3% | 84.1% | 100% | 68% | 92% | 81%
Cn1c(COC(=O)NCCc2ccccn2)nc2c(N3CCOCC3)nc(Cl)nc21 | 26.7% | 14.9% | -41.5% (active) | -99.3% (active) | -72.2% (active) | -100% (active) | -78.9% (active) | 51.9% | -9.98% (active) | 0.583% (active)
Cc1ccc(C(c2c(O)c3cc(Br)ccc3[nH]c2=O)c2c(O)c3cc(Br)ccc3[nH]c2=O)cc1 | 90.2% | 71.2% | 94.5% | 59.5% | 106% | 73.5% | 76.5% | 79.6% | 80.3% | 66.6%
COc1ccc(CNC(=O)COc2ccc(/C=N/Nc3nc4ccccc4s3)cc2)cc1 | 63.9% | 52% | 30.8% | 60.7% | 86.9% | 8.13% (active) | 27.9% | -19.5% (active) | 62.4% | 76.5%
Clc1ccc(C2CC(c3cccc(Nc4ccncc4)c3)=NN2c2ccccc2)cc1 (stereo not given) | 83.7% | 89.8% | 76.6% | 63.2% | 57.4% | 78.1% | 52.6% | 84% | 36.7% | -6.03% (active)
